{
  "source": "the supplement of paper PMC10849652",
  "note": "About 7,900 targets were measured; listed, in parts, are those with a hit and a random draw of the rest. About 0.6% of all pairs of compound and target were hits. Unmarked numbers belong to inactive results.",
  "data": [
    {"compound": "CC1=C(C(CC(=O)N1)C2=CC=C(C=C2)C(F)(F)F)C(=O)NC3=C(C=C4C(=C3)C=NN4)F", "assay": "log2 fold change, soluble protein after heating vs DMSO (PISA); higher = thermal stabilisation; K562 cells, 10 uM, 30 min; active = over 0.2 and 3.5 SD of the protein, either way, in both replicates (recomputed)", "procedure,_shortened": "(§1)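 K562 cells at 2×10^6 cells/mL were treated with 10 μM compound for 30 min. Aliquots were heated for 3 min across 48°C-58°C, pooled, and extracted in PBS with 0.5% NP-40 at 4°C; soluble protein was the supernatant after 21,000xg for 90 min. Soluble protein was quantified by TMTpro 16plex LC-MS/MS with channel sums equalised, and reported as log2 fold change in thermal stability against DMSO controls, with values from duplicates.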", "values": [
      {"target": "PCLAF (UniProt Q15004)", "sequence (Q15004 whole entry, looked up)": "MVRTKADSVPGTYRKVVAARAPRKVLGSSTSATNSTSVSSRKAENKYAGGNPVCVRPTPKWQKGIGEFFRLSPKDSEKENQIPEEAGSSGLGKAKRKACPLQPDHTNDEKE", "log2 fold change": 0.139},
      {"target": "PTGFRN (UniProt Q9P2B2)", "log2 fold change": 0.006},
      {"target": "PSMD7 (UniProt P51665)", "log2 fold change": 0.034},
      {"target": "POTEI (UniProt P0CG38)", "log2 fold change": 0.021},
      {"target": "POMP (UniProt Q9Y244)", "sequence (Q9Y244 whole entry, looked up)": "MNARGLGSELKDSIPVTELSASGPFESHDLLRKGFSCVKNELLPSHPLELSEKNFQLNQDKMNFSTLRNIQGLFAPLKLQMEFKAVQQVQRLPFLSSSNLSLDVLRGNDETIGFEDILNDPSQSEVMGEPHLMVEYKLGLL", "log2 fold change": 0.076},
      {"target": "PRKACB isoform 2 (UniProt P22694)", "log2 fold change": -0.034},
      {"target": "PPP2R5A (UniProt Q15172)", "sequence (Q15172 whole entry, looked up)": "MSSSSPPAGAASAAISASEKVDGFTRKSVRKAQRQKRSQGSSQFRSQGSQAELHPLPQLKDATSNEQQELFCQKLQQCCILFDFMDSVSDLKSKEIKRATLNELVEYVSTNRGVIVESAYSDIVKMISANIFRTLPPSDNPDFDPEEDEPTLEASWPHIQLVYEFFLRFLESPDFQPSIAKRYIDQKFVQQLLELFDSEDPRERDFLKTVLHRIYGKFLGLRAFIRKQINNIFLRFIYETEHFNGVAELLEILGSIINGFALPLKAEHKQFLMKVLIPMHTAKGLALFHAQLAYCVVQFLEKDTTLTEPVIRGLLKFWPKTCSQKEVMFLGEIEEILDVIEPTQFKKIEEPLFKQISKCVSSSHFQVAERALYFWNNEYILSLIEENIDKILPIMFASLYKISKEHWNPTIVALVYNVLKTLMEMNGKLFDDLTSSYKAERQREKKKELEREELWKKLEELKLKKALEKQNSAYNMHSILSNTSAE", "log2 fold change": 0.02},
      {"target": "PHKA2 (UniProt P46019)", "sequence (P46019 whole entry, looked up)": "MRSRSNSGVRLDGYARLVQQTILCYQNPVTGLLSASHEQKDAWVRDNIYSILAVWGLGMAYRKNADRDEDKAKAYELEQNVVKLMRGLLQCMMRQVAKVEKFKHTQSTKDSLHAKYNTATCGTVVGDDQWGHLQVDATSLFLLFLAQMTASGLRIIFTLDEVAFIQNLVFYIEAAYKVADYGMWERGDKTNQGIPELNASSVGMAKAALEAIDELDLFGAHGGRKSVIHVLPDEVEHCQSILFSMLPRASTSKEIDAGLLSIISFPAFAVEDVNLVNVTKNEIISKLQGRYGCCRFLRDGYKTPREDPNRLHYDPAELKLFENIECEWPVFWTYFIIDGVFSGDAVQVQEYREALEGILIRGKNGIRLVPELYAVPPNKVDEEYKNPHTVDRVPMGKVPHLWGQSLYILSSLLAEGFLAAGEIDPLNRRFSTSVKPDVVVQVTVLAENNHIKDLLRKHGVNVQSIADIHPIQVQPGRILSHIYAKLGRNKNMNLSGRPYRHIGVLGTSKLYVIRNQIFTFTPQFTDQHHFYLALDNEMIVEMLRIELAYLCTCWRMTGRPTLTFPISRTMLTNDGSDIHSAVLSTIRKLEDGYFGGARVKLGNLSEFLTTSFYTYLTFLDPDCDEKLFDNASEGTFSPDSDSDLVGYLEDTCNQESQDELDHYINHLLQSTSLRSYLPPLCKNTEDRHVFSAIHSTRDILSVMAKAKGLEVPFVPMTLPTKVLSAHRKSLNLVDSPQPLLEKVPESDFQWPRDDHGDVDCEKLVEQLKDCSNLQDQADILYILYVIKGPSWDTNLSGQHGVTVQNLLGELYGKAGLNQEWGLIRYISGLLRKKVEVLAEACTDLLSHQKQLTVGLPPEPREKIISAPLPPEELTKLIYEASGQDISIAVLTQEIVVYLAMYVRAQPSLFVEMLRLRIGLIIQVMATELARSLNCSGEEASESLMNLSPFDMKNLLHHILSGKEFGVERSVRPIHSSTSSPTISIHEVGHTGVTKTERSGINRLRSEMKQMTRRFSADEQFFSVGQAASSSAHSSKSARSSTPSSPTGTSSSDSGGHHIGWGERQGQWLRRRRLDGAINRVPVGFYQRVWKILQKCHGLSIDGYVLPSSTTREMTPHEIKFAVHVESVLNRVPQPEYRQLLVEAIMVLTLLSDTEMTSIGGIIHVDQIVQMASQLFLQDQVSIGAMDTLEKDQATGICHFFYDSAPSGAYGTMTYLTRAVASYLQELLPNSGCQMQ", "log2 fold change": 0.176},
      {"target": "PCTP (UniProt Q9UKL6)", "log2 fold change": 0.04},
      {"target": "PEX11B (UniProt O96011)", "log2 fold change": 0.055},
      {"target": "PRKAR1B (UniProt P31321)", "log2 fold change": -0.079},
      {"target": "PTPMT1 (UniProt Q8WUK0)", "log2 fold change": 0.043},
      {"target": "POLD1 (UniProt P28340)", "log2 fold change": -0.005},
      {"target": "PSMD9 (UniProt O00233)", "log2 fold change": 0.017},
      {"target": "QRICH1 (UniProt Q2TAL8)", "log2 fold change": 0.029},
      {"target": "PNPLA8 (UniProt Q9NP80)", "sequence (Q9NP80 whole entry, looked up)": "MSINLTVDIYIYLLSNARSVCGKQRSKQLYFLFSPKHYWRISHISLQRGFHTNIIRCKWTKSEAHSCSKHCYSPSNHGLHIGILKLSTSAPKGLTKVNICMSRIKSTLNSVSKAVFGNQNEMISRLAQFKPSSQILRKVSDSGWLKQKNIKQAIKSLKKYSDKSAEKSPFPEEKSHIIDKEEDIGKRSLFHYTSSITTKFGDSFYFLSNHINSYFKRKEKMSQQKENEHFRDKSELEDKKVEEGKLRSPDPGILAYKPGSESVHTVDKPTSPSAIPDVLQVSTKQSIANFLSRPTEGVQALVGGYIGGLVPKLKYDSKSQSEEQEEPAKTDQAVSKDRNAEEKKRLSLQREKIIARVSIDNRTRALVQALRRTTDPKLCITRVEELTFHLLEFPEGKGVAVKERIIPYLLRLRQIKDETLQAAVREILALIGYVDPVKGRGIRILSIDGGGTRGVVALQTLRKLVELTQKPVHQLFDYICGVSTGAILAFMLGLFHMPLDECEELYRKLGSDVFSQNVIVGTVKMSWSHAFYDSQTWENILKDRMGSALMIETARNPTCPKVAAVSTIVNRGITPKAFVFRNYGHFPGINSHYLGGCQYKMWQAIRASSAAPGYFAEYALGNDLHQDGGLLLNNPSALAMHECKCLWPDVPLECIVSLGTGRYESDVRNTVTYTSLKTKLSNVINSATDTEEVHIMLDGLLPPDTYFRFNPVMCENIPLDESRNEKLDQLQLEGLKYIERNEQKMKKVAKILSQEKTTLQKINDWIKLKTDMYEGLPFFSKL", "log2 fold change": -0.008},
      {"target": "POLA1 (UniProt P09884)", "log2 fold change": -0.044},
      {"target": "PSMD1 (UniProt Q99460)", "sequence (Q99460 whole entry, looked up)": "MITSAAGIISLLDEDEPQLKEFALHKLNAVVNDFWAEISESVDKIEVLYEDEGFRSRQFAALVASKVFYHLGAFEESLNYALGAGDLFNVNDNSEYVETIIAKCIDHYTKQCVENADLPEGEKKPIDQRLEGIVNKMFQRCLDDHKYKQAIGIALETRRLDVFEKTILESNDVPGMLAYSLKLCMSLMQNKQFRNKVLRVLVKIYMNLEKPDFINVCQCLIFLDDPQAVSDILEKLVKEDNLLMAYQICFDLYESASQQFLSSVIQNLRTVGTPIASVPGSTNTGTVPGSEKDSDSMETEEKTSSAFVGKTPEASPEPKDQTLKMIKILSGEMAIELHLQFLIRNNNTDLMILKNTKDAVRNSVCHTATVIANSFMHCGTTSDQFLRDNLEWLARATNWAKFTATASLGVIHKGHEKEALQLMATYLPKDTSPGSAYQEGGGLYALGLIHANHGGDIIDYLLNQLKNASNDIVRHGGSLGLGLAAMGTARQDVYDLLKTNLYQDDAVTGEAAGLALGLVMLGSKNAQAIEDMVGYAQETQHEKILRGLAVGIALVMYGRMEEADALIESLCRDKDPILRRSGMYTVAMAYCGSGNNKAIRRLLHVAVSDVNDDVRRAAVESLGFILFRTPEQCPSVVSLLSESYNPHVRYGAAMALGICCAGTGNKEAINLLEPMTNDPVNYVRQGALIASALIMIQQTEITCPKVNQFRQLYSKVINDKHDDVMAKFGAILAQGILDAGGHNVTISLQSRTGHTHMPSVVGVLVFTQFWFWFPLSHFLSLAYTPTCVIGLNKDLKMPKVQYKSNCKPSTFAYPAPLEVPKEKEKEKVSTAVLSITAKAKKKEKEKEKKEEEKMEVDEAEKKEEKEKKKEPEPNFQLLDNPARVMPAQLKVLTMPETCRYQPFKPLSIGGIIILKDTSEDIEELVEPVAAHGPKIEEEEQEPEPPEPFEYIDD", "log2 fold change": 0.028},
      {"target": "PHKA1 (UniProt P46020)", "log2 fold change": 0.118},
      {"target": "PPP2R5C isoform 5 (UniProt Q13362)", "sequence (Q13362 whole entry, looked up)": "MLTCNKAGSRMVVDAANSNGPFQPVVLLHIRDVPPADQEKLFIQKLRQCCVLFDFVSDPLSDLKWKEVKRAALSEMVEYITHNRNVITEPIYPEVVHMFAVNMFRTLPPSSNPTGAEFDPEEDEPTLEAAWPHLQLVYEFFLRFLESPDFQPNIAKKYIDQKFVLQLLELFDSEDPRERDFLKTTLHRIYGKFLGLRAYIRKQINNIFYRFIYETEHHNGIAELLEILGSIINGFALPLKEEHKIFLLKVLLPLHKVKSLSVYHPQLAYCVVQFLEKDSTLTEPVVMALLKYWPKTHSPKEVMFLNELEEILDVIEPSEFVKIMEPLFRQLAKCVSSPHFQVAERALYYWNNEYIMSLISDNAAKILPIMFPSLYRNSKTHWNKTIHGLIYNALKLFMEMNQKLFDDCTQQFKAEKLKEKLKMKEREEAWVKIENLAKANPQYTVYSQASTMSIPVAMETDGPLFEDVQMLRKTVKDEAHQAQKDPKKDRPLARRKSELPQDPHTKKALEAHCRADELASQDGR", "log2 fold change": 0.005},
      {"target": "PTRHD1 (UniProt Q6GMV3)", "log2 fold change": 0.054},
      {"target": "PSMC5 (UniProt P62195)", "log2 fold change": 0.037},
      {"target": "PDLIM7 (UniProt Q9NR12)", "log2 fold change": 0.004},
      {"target": "PTTG1 (UniProt O95997)", "log2 fold change": 0.055},
      {"target": "PEX16 isoform 2 (UniProt Q9Y5Y5)", "log2 fold change": 0.03},
      {"target": "PCYT1B (UniProt Q9Y5K3)", "log2 fold change": 0.058},
      {"target": "PSMD13 (UniProt Q9UNM6)", "log2 fold change": 0.049},
      {"target": "PIP4P1 isoform 2 (UniProt Q86T03)", "log2 fold change": 0.131},
      {"target": "PIP4K2A (UniProt P48426)", "log2 fold change": -0.118},
      {"target": "PRIM1 (UniProt P49642)", "log2 fold change": 0.026},
      {"target": "PRKAR2A (UniProt P13861)", "log2 fold change": -0.06},
      {"target": "PLSCR1 (UniProt O15162)", "sequence (O15162 whole entry, looked up)": "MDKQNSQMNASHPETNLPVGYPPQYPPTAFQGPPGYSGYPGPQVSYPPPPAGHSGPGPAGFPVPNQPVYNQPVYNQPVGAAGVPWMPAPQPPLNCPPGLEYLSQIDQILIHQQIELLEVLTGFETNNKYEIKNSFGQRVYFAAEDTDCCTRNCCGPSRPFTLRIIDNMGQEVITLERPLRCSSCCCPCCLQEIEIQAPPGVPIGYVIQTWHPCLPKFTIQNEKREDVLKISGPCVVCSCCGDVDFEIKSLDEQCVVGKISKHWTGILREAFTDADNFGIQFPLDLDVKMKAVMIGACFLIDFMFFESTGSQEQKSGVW", "log2 fold change": -0.011},
      {"target": "PHKG2 (UniProt P15735)", "log2 fold change": -0.041},
      {"target": "POLR3D (UniProt P05423)", "log2 fold change": 0.012},
      {"target": "PDE4DIP isoform 4 (UniProt Q5VU43)", "log2 fold change": 0.069},
      {"target": "PLA2G15 (UniProt Q8NCC3)", "sequence (Q8NCC3 whole entry, looked up)": "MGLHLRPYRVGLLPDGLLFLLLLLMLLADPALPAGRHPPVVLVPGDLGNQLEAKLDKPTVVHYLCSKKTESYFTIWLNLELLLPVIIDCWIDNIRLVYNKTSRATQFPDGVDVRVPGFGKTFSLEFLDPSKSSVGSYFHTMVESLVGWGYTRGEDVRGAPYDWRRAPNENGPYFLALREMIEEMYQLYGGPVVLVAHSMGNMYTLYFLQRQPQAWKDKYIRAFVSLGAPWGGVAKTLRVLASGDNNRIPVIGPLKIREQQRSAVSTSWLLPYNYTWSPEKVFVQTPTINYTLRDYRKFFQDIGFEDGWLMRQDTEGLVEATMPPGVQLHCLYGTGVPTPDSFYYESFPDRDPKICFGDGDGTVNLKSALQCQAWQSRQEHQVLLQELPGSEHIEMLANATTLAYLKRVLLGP", "log2 fold change": -0.031}
    ]},
    {"compound": "CC1=C(C2=C(C=C1)C(=O)C3=CC=CC=C3N2CCCN)C", "assay": "log2 fold change, soluble protein after heating vs DMSO (PISA); higher = thermal stabilisation; K562 cells, 10 uM, 30 min; active = over 0.2 and 3.5 SD of the protein, either way, in both replicates (recomputed)", "procedure,_shortened": "as §1", "values": [
      {"target": "PCLAF (UniProt Q15004)", "log2 fold change": -0.088},
      {"target": "PTGFRN (UniProt Q9P2B2)", "log2 fold change": 0.028},
      {"target": "PSMD7 (UniProt P51665)", "log2 fold change": -0.029},
      {"target": "POTEI (UniProt P0CG38)", "log2 fold change": 0.012},
      {"target": "POMP (UniProt Q9Y244)", "log2 fold change": -0.053},
      {"target": "PRKACB isoform 2 (UniProt P22694)", "log2 fold change": 0.044},
      {"target": "PPP2R5A (UniProt Q15172)", "log2 fold change": 0.071},
      {"target": "PHKA2 (UniProt P46019)", "log2 fold change": 0.028},
      {"target": "PCTP (UniProt Q9UKL6)", "log2 fold change": 0.005},
      {"target": "PEX11B (UniProt O96011)", "log2 fold change": 0.012},
      {"target": "PRKAR1B (UniProt P31321)", "log2 fold change": -0.104},
      {"target": "PTPMT1 (UniProt Q8WUK0)", "log2 fold change": -0.057},
      {"target": "POLD1 (UniProt P28340)", "log2 fold change": -0.011},
      {"target": "PSMD9 (UniProt O00233)", "log2 fold change": -0.004},
      {"target": "QRICH1 (UniProt Q2TAL8)", "log2 fold change": -0.08},
      {"target": "PNPLA8 (UniProt Q9NP80)", "log2 fold change": 0.043},
      {"target": "POLA1 (UniProt P09884)", "log2 fold change": -0.066},
      {"target": "PSMD1 (UniProt Q99460)", "log2 fold change": -0.004},
      {"target": "PHKA1 (UniProt P46020)", "log2 fold change": 0.022},
      {"target": "PPP2R5C isoform 5 (UniProt Q13362)", "log2 fold change": -0.018},
      {"target": "PTRHD1 (UniProt Q6GMV3)", "log2 fold change": 0.184},
      {"target": "PSMC5 (UniProt P62195)", "log2 fold change": 0.002},
      {"target": "PDLIM7 (UniProt Q9NR12)", "log2 fold change": 0.065},
      {"target": "PTTG1 (UniProt O95997)", "log2 fold change": -0.084},
      {"target": "PEX16 isoform 2 (UniProt Q9Y5Y5)", "log2 fold change": 0.136},
      {"target": "PCYT1B (UniProt Q9Y5K3)", "log2 fold change": -0.12},
      {"target": "PSMD13 (UniProt Q9UNM6)", "log2 fold change": 0.032},
      {"target": "PIP4P1 isoform 2 (UniProt Q86T03)", "log2 fold change": -0.062},
      {"target": "PIP4K2A (UniProt P48426)", "log2 fold change": -0.02},
      {"target": "PRIM1 (UniProt P49642)", "log2 fold change": -0.006},
      {"target": "PRKAR2A (UniProt P13861)", "log2 fold change": 0.058},
      {"target": "PLSCR1 (UniProt O15162)", "log2 fold change": 0.031},
      {"target": "PHKG2 (UniProt P15735)", "log2 fold change": 0.115},
      {"target": "POLR3D (UniProt P05423)", "log2 fold change": 0.009},
      {"target": "PDE4DIP isoform 4 (UniProt Q5VU43)", "log2 fold change": 0.088},
      {"target": "PLA2G15 (UniProt Q8NCC3)", "log2 fold change": -0.141}
    ]}
  ]
}
